Screens as filed in PubChem BioAssay.
Hits are enriched below; roughly 8% of the tested compounds scored in any of these assays.
KB-V1 cytotox = kills drug-selected multidrug resistant KB-V1 cells; KB-V1 MDR cells viability, CellTiter-Glo, 72 h; Potency, µM (doses to about 46.1 µM), most hits filed as cytotoxic; hit rate 3.4% among 400,000; also: nearly all actives have a fitted effect of over 60% in size
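KB-V1 cells (P-gp-expressing MDR subline of KB-3-1) in phenol-red-free DMEM with 10% FBS were exposed to library compounds over a concentration series for 72 h at 37 degrees C. Viability read by CellTiter-Glo luminescence; concentration-effect curves fitted after normalization.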
HT1080 IDH1KD tx = kills HT-1080 cells with IDH1 knockdown. hit rate 2% among 360,000. HT-1080 IDH1 knockdown viability, ATP luminescence, 48 h. Potency, µM (top dose mostly 46.1 µM), most hits filed as cytotoxic
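After a 2 h attachment period, IDH1KD HT-1080 cells took pin-transferred compound for 48 h at 37 °C; ATP-based luminescence after 10 min room-temperature reagent incubation reported viability.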
KB-3-1 cytotox = kills parental KB-3-1 adenocarcinoma cells; KB-3-1 viability, CellTiter-Glo ATP luminescence, 72 h; Potency, µM (highest dose often 46.1 µM), usual class: cytotoxic; hit rate 1.4% among 400,000; AID 1347075; also: nearly all actives have a fitted effect of over 60% in size
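72 h, 37 °C compound treatment of KB-3-1 parental cells; CellTiter-Glo added, 10 min, luminescence read. Data corrected against DMSO-only plates and normalized before curve fitting.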
SW480 rereplic = inducers of DNA re-replication in SW480 colon cancer cells; hit rate 1.8% among 340,000; SW480 DNA re-replication, Hoechst DNA content imaging, 48 h; Potency, µM (titrated, usually from 46.1 µM), hits mostly activators; also: nearly all actives have a fitted effect of over 55% in size
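Compounds, transferred as 23 nL by pin tool, were incubated with cells for 48 hr; DNA content per nucleus was then quantified by Hoechst staining and fluorescence plate imaging.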
HT1080NT lethal = kills 2HG-producing HT-1080-NT fibrosarcoma cells; HT-1080-NT fibrosarcoma viability, CellTiter-Glo ATP luminescence, 48 h; AID 686970; Potency, µM (highest dose often 46.1 µM), actives largely listed as cytotoxic; hit rate 1.6% among 360,000;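 also: NT is the 2HG producing partner of a matched IDH1 knockdown line; nearly all actives have a fitted effect of over 55% in size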
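A 48-hour cytotoxicity screen used HT-1080-NT cells plated 2 hours before compound delivery. ATP-based CellTiter-Glo luminescence measured viability, normalized to DMSO and no-cell controls.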
MCF10A rerep = inducers of DNA re-replication in MCF 10A breast cells | MCF 10A DNA re-replication, Hoechst nuclear intensity, 48 h | Potency, µM (highest dose often 46.1 µM), usual class: activators | hit rate 2.9% among 350,000 | AID 624296; also: nearly all actives have a fitted effect of over 50% in size
Numbers stand for hits; i = inactive; ? = inconclusive; nt = not tested or not shown; ! = repeats disagree; [ ] = another dose, or the depositor's remark. Calls follow the shape of the dose curve; as a rule, active = well fitted curve in the direction sought with a large enough effect; inconclusive = small, poorly fitted or top-dose-only effect, or another doubt; inactive = no such curve, though single readings can be large; an effect the other way counts as inactive or inconclusive.

SMILES | KB-V1 cytotox | HT1080 IDH1KD tx | KB-3-1 cytotox | SW480 rereplic | HT1080NT lethal | MCF10A rerep
CC(OC(=O)C1CCN(c2ccc(C(F)(F)F)cn2)CC1)C(=O)NC1CCCCC1C (stereo unspecified) | 23.1µM | i | i | i | i | i
Cc1ccc(C)c(N2CCN(C(=O)CCCN3C(=S)NC(C)(C)CC3C)CC2)c1 (stereo unspecified) | ? | ? | 20.6µM | i | ? | i
O=C(COC(=O)c1cc([N+](=O)[O-])ccc1NCc1ccccc1Cl)NCC(F)(F)F | i | i | i | i | i | 21µM
COc1ccc(C/C(N)=N/OC(=O)c2cccc([N+](=O)[O-])c2)cc1 | i | i | i | i | i | ?
O=C(NNS(=O)(=O)c1ccccc1)c1cnn(-c2ccccc2)c1-n1cccc1 | 16µM | i | i | i | ? | i
Cc1sc2nc3ccc(N4CCCC4)nn3c(=O)c2c1C | 16.4µM | i | ? | i | i | i
Cc1sc(NC(=O)C2CCCCC2)c(C#N)c1-c1ccccc1 | i | i | i | i | i | i
CN1CCN(c2ccccc2NC(=O)c2ccc(-c3ccc(Br)cc3)o2)CC1 | ? | 2.59µM | ? | 8.2µM | ? | 4.11µM
O=C(NCc1ccon1)C1CCC(=O)N(Cc2cccc(C(F)(F)F)c2)C1 (stereo unspecified) | i | i | i | i | i | i
Cc1c(Cl)cccc1-c1ccc(/C=N/n2cnnc2)o1 | 2.9µM | i | ? | ? | i | i
CC(C)(C)NC(=O)C(c1ccco1)N(Cc1ccc(F)cc1)C(=O)c1snc(C(N)=O)c1N (stereo unspecified) | 18.4µM | i | i | i | i | i
Cc1cccc(NC(=O)c2ccc(COc3ccc4ccccc4c3)o2)n1 | i | i | i | i | i | ?
COc1ccc(N(C(C)C(=O)N2CCCC2)S(C)(=O)=O)cc1 (stereo unspecified) | i | i | i | i | i | i
O=C(NNC(=O)C1CCN(S(=O)(=O)c2c(Cl)cccc2Cl)CC1)c1ccccc1O | 18.4µM | i | ? | ? | i | ?
CCCN(CC(=O)Nc1cc(Cl)ccc1Cl)C(=O)/C=C/c1cc(OC)ccc1OC | i | i | i | ? | i | 21µM
CCOC(=O)c1c(-c2ccc(C)cc2)csc1NC(=O)c1nc(SC(C)C)ncc1Cl | i | nt | i | nt | nt | nt
O=C(CC1C[C@H](C(=O)N2CCCCC2)[C@@]2(CCc3ccccc3)c3[nH]c4ccccc4c3CCN2C1=O)NCCc1ccccn1 (stereo partly specified) | 12µM | i | ? | i[9.22 µM] | i | i
COc1ccc(C(C(=O)NC2CCCCC2)N(Cc2cccs2)C(=O)Cc2c[nH]c3ccccc23)cc1OC (stereo unspecified) | 8.2µM | ? | ? | i | ? | i
O=C1c2cccc(NCCNCCO)c2C(=O)c2cccc(NCCNCCO)c21 | i | 8.2µM | ? | i | ? | i
O=c1oc2ccccc2nc1/C=C(\O)c1ccccc1 | i | i | i | i | i | i
COc1ccc(C2NC(=O)CCC2[N+](=O)[O-])cc1OC (stereo unspecified) | i | i | i | i | i | i
Cc1ccccc1OCC(=O)NCCN(C)C | i | i | i | i | i | i
CCc1ccc(OCc2n[nH]c(=S)n2C(C)CCCC(C)C)cc1 (stereo unspecified) | i | i | i | i | i | 13µM
CC(C)Cn1c2c(c(O)c(C(=O)Nn3c(Cc4ccccc4)nc4ccccc4c3=O)c1=O)CCCC2 | ? | i | ? | i | i | i
O=C1C(c2cc(=O)c3ccccc3[nH]2)=C(O)c2ccccc21 | i | i | i | i | i | ?
SMILES | KB-V1 cytotox | HT1080 IDH1KD tx | KB-3-1 cytotox | SW480 rereplic | HT1080NT lethal | MCF10A rerep
COc1ccccc1CNC(=O)COC(=O)C1CCN(c2ccc(C(F)(F)F)cn2)CC1 | i | i | i | 4.61µM | i | i
COc1ccccc1-n1c2nc3ccccc3nc2c2c(=O)n(-c3cc(C)cc(C)c3)cnc21 | ? | i | i | ? | i | 23.1µM
Cc1cc(/C=N/n2cnnc2)c(C)n1-c1ccc2c(c1)OCO2 | 5.2µM | i | i | i | i | i
COc1ccc(C2CC(c3ccccc3)=NN2C(=O)COC(=O)c2cccc(S(=O)(=O)N3CCOCC3)c2)cc1 (stereo unspecified) | i | i | i | i | i | i
COc1ccccc1N1CCN(c2nccc(C)n2)CC1 | i | i | i | i | i | i
CCc1c(C)c(C#N)c2nc3ccccc3n2c1NC | i | i | i | i | i | i
Cc1nc(N2CCC(C)CC2)c2c(C)c(C(=O)Nc3ccc(C)c(F)c3)sc2n1 | i | i | i | i | i | i
